Test results as given in ChEMBL document CHEMBL3988442, “University of Dundee, Small-Polar-MMV Screening Library” (2021).
Screen size: about 48,000 compounds; about 13,000 (27%) showed an effect of 50% or more. The list shows a part of the results.

Test system: Wolbachia pipientis
Test: Anti-Wolbachia Cell-Based Screen
Assay type: functional
Parameters: scale not given: in the data most compounds retested in dose-response had high values
Conditions: 5 µM

How did the “Percent Effect” value turn out when CCc1cnc(N2CCC3(CCN(CC)C3=O)CC2)nc1 was run?
The value was -13.53%.

O=c1ccc2c(n1CC1CC1)CCN(c1ncccn1)CC2 was tested. Which “Percent Effect” value did it give?
The value was 91.07%.

For O=C(O)CCN(Cc1ccc(F)c(F)c1)C(=O)C1CC1, which “Percent Effect” value is on record?
Its value is 170.7%.

CCc1nc(CN(C)C2CCN(CCc3cccs3)C2)no1 (stereo not drawn) was tested. Which “Percent Effect” value did it give?
Its value is 104.6%.

How did the “Percent Effect” value turn out when CN1CCN(C(=O)C2(S(C)(=O)=O)CCCC2)Cc2ccccc21 was run?
The value was -5.505%.

O=C(c1ccon1)N1CCc2ncnc(NCc3ccccn3)c2CC1 was tested. Which “Percent Effect” value did it give?
Its value is -13.25%.

Cc1noc(C2(C)CCCN(C(=O)C(C)C)C2)n1 (stereo not drawn) was tested. Which “Percent Effect” value did it give?
Its value is 123%.

COCCn1c(=O)n(C)c(=O)c2ccc(C3CCN(C(C)=O)CC3)nc21 was tested. Which “Percent Effect” value did it give?
Its value is 55.11%.

Which “Percent Effect” value does the source give for Fc1ccc(CNCC2Cn3nncc3CO2)cc1.O=C(O)C(F)(F)F (stereo not drawn) here?
The value was 10.26%.

With COc1ccc(C(=O)N(C)Cc2nnc3ccccn23)cc1 as the molecule, how does the “Percent Effect” value read?
Its value is 104.5%.

With O=S(=O)(NCCC(O)c1cccs1)c1ccccc1Cl (stereo not drawn) as the molecule, how does the “Percent Effect” value read?
Its value is 10.54%.

For COCc1nccc(C2CCCN(Cc3cccc(C#N)c3)C2)n1 (stereo not drawn), which “Percent Effect” value is on record?
The value was -9.239%.

CNC(=O)CN1CCC(NC(=O)C(C)Oc2ccccc2C#N)CC1 (stereo not drawn) was tested. Which “Percent Effect” value did it give?
The value was 0.1216%.

With O[C@H]1Cc2ccccc2[C@H]1n1ccnc1-c1cc2n(n1)CCNC2 as the molecule, how does the “Percent Effect” value read?
The value was -8.508%.

CC(O)c1cccc(N2CCC3(CCC(=O)N(CC(N)=O)C3)CC2)n1 (stereo not drawn) was tested. Which “Percent Effect” value did it give?
The value was -13.92%.

How did the “Percent Effect” value turn out when Cc1nc(CN2CC[C@H]3[C@@H]2CCC(=O)N3c2cnn(C)c2)cs1.O=C(O)C(F)(F)F was run?
Its value is 98.36%.

O=C(C1CC1)N1CCC(C(=O)N2CCC(c3ccc(F)cc3)C2)CC1 (stereo not drawn) was tested. Which “Percent Effect” value did it give?
Its value is -1.259%.

How did the “Percent Effect” value turn out when Cc1c(C(=O)NCCCS(C)(=O)=O)cccc1-c1ccccn1 was run?
The value was 78.39%.

Which “Percent Effect” value does the source give for CNc1nc(C(=O)N2C[C@H]3CC[C@@H]2CN(C2CCOCC2)C3)cs1 here?
The value was -0.4329%.

COCC(=O)N1CCC2(CCCN(Cc3cc(OC)ccc3F)C2)C1 (stereo not drawn) was tested. Which “Percent Effect” value did it give?
The value was 2.404%.

Which “Percent Effect” value does the source give for CN1CCC(Oc2ccc(NC(=O)c3ccccc3Br)cc2)CC1 here?
Its value is -1.249%.

CN(Cc1c(Cl)ccc2cccnc12)CC(C)(CO)CO was tested. Which “Percent Effect” value did it give?
The value was 4.13%.

With CCc1oc(C(=O)NC(C)Cc2cnccn2)cc1CN1CCCC1 (stereo not drawn) as the molecule, how does the “Percent Effect” value read?
Its value is 92.2%.

Which “Percent Effect” value does the source give for CN(Cc1ccncc1)c1cncc(Br)c1 here?
Its value is 97.92%.

How did the “Percent Effect” value turn out when COc1cccc2c1OCCCN(c1nc(N)nc3c1CCNC3)C2 was run?
Its value is -2.498%.

Which “Percent Effect” value does the source give for COc1c(C2CCCN2Cc2nc(-c3ccco3)no2)c(C)nn1C (stereo not drawn) here?
The value was 131.1%.

For CCn1nnc2c1C(COCCN(C)C)CN(S(=O)(=O)CC)C2.O=C(O)C(F)(F)F (stereo not drawn), which “Percent Effect” value is on record?
Its value is -14.6%.

Which “Percent Effect” value does the source give for O=C(O)C(F)(F)F.c1cc(CNCC2Cn3nncc3CO2)co1 (stereo not drawn) here?
Its value is -8.195%.

How did the “Percent Effect” value turn out when COc1ccc(CC(=O)N2CC[C@@]3(O)CCNC[C@H]3C2)c(OC)c1 was run?
Its value is -12.62%.

For O=C(NC[C@H]1OC[C@@H](NC2CCCCC2)[C@@H]1O)Nc1ccccc1, which “Percent Effect” value is on record?
The value was 2.791%.

CC(C)NC1CCc2c(ccc(=O)n2CC2CC2)C1.O=C(O)C(F)(F)F (stereo not drawn) was tested. Which “Percent Effect” value did it give?
Its value is -1.359%.

For CC(=O)N1CCC2(CCN(C(=O)c3ccc(C)c(C(F)(F)F)c3)CC2)C1, which “Percent Effect” value is on record?
Its value is 5.655%.

Which “Percent Effect” value does the source give for CC(C)n1cnnc1CN(C)Cc1cnc(-c2ccccn2)nc1 here?
The value was 11.81%.

Which “Percent Effect” value does the source give for Cc1c(NC(C)C(C)C)cccc1C(=O)NCc1nnc(C)n1C (stereo not drawn) here?
The value was 0.4576%.

COCC1(NC(=O)Nc2nc(C)ns2)CCCC1 was tested. Which “Percent Effect” value did it give?
The value was -4.167%.

With COC(=O)NCC(=O)N(C)Cc1csc(C)n1 as the molecule, how does the “Percent Effect” value read?
The value was 0.6719%.

CC(C)(C#N)C(=O)N1CCCC(c2cc(C(F)(F)F)[nH]n2)C1 (stereo not drawn) was tested. Which “Percent Effect” value did it give?
The value was -7.065%.

For CCOc1ncccc1CNc1cc(COC)ncn1, which “Percent Effect” value is on record?
Its value is -5.284%.

With COc1ncccc1NC(=O)N1CCC(c2ccc(O)cc2)CC1 as the molecule, how does the “Percent Effect” value read?
The value was -2.726%.

With COCc1nc(CNC2CCC3(CCNCC3)CC2)no1 as the molecule, how does the “Percent Effect” value read?
Its value is -7.512%.

Which “Percent Effect” value does the source give for O=C(Cc1csc(-c2nnc[nH]2)n1)N1CCCC1Cn1cccn1 (stereo not drawn) here?
Its value is 1.097%.

Cc1cc(C)cc(CNCCS(=O)(=O)N2CCOCC2)c1 was tested. Which “Percent Effect” value did it give?
The value was -11.28%.

For Cc1cc(C(=O)N2C[C@@H]3COC[C@]3(c3nnc(C(C)C)o3)C2)on1, which “Percent Effect” value is on record?
Its value is 3.18%.

For O=C1OC2(CCNCC2)CN1CC(=O)N1CCCC1c1ccco1 (stereo not drawn), which “Percent Effect” value is on record?
Its value is -0.7494%.

For CCc1cnc(N2CC[C@@H]3CN(C(=O)c4ccco4)CCO[C@@H]3C2)nc1, which “Percent Effect” value is on record?
The value was 10.92%.

How did the “Percent Effect” value turn out when Cn1cnnc1C1CCCN(C(=O)NCc2ccc3c(c2)OCO3)C1 (stereo not drawn) was run?
The value was -7.5%.

For CCC1C=CCN1C(=O)c1cc(COc2ccccc2OC)[nH]n1 (stereo not drawn), which “Percent Effect” value is on record?
The value was 105.4%.

Which “Percent Effect” value does the source give for CCn1ccnc1CN1CCCN(C(=O)c2sccc2C#N)CC1 here?
Its value is 2.639%.

How did the “Percent Effect” value turn out when Cc1cccc(CCC(=O)NCC2CCCN2c2cccnn2)c1 (stereo not drawn) was run?
The value was 7.373%.

With O=C(NCc1cscn1)NC1CCN(c2ncccc2Cl)C1 (stereo not drawn) as the molecule, how does the “Percent Effect” value read?
Its value is -8.414%.

How did the “Percent Effect” value turn out when Cc1ccc(NC(=O)CCC2CC2)cc1N1CCOC1=O was run?
The value was -7.551%.

How did the “Percent Effect” value turn out when CC(C)c1nccn1CC(=O)Nc1ccnn1C(C)C(C)C (stereo not drawn) was run?
Its value is 205.7%.

How did the “Percent Effect” value turn out when Cc1ccc2c(c1)CN(C(=O)C1CCCCC1)C(CN(C)C)CO2.Cl (stereo not drawn) was run?
The value was -7.003%.
